Data published in PubChem BioAssay (NCATS).
Results filed as inconclusive are left out. Where a call stands in place of a potency, no number is given. Calls of active or inactive are those of the source. The call rests on the fitted dose curve; in most records, active means well fitted inhibition curve with a large enough effect; inconclusive means small, poorly fitted or top-dose-only effect; inactive means no such curve, though single readings can be large or run the other way.

Biological target: Furin (Homo sapiens) (UniProt P09958)
Experiment: Furin counterscreen qHTS for Zika virus inhibitors (AID 1347149); further: nearly all actives have a fitted effect of over 70% in size
Details: furin enzymatic counterscreen, fluorogenic substrate; series mostly up to 57.5 µM
In short: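 Fluorogenic cleavage of BOC-RVRR-AMC (2 microM final, Km ~15 µM) was monitored (ex 340, em 450 nm) at 37C after 15 min RT preincubation of 5 nM furin with compounds in HEPES pH 7.0 buffer with CaCl2 and Triton X-100. Percent inhibition was fitted to a 4-parameter Hill curve.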
Potency means the concentration at half of the fitted maximal effect.

Sequence of Furin (Homo sapiens) (P09958 whole entry, looked up): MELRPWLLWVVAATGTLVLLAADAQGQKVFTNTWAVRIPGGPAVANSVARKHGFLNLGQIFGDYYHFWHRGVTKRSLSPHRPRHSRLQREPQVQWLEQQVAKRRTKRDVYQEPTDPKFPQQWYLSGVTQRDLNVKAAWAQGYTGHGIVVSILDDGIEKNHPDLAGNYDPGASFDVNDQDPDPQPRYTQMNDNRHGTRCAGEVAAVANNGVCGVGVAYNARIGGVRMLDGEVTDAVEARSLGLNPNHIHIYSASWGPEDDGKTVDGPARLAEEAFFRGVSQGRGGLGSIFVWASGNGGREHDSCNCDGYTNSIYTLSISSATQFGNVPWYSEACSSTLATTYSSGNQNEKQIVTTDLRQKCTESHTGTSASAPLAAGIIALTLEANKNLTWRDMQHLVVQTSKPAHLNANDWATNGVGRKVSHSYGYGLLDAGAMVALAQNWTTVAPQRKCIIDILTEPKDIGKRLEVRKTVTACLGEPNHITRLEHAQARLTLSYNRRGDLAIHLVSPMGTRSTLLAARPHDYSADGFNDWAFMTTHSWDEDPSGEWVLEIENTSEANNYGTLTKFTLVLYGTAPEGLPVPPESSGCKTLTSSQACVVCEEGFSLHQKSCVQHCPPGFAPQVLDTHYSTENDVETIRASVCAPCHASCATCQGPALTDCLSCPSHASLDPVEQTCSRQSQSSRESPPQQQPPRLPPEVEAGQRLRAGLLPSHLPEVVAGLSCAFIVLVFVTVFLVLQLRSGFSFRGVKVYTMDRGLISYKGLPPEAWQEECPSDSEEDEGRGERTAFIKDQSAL

SMILES | Potency
O=c1[nH]c(=S)[nH]c(-c2ccccc2)c1Cc1c(O)ccc2ccccc12 | inactive
O=C1NC(=O)c2cc(Nc3ccccc3)c(Nc3ccccc3)cc21 | inactive
Cn1c(=O)c2[nH]c(-c3ccc(S(=O)(=O)O)cc3)nc2n(C)c1=O | 12.1 µM (active)

System: Zika virus NS2B-NS3 protease (unlinked)
Experiment: Optimization of GU AMC qHTS for Zika virus inhibitors: Unlinked NS2B-NS3 protease assay (AID 1347151); further: nearly all actives have a fitted effect of over 80% in size
Details: recombinant ZIKV NS2B-NS3 protease, fluorogenic AMC substrate; series mostly up to 52.5 µM
In short: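 Noncovalent NS2B hydrophilic domain–NS3 protease complex (25 nM final) in 10 mM Tris-HCl pH 8.0, 0.01% Tween 20; AMC substrate, room temperature 15 min (~20% conversion); fluorescence change normalized, 4-parameter Hill fit.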

SMILES | Potency
O=c1[nH]c(=S)[nH]c(-c2ccccc2)c1Cc1c(O)ccc2ccccc12 | 7.52 µM (active)
C=C1C[C@@]23CC[C@H]4[C@@](C)(CCC[C@@]4(C)C(=O)O)[C@@H]2CC[C@]1(O)C3 | inactive
CCCn1c(=O)c2[nH]c(C3CCCC3)nc2n(CCC)c1=O | inactive
O=c1cc(-c2ccccc2)[nH]c2nc(Cl)ccc12 | 11.9 µM (active)
NC(=O)CNCCC(c1ccccc1)c1ccccc1 | inactive
COc1ccccc1N1CCN(CCN(C(=O)c2ccc(F)cc2)c2ccccn2)CC1 | inactive
O=C(N[C@@H](Cc1ccccc1)C(=O)CCl)OCc1ccccc1 | inactive
O=C(O)C1=CCCN(CCON=C(c2ccccc2)c2ccccc2)C1 | inactive
O=C(O)/C=C/c1ccc(O)c(O)c1 | inactive
O=C(O)Cc1ccc(O)c(O)c1 | inactive
NCCCCN=C(N)N | inactive
Cc1cccc(C)c1OCC(N)C(C)C (stereo not given) | inactive
CNc1cc(NS(=O)(=O)c2ccc(N)cc2)nc(NC)n1 | inactive
C#CC(N)CCC(=O)O (stereo not given) | inactive
Nc1ccc(-c2nc3ccc(-c4nc5ccc(N)cc5[nH]4)cc3[nH]2)cc1 | 26.7 µM (active)
CN[C@H](CC(=O)O)C(=O)O | inactive
CCCCCCCCCC[Si](C)(C)CCC(=O)NC(Cc1ccc(C)cc1)c1ccccc1 (stereo not given) | inactive
